High-throughput results from PubChem BioAssay.
HTR5A inv ctr: counter-screen for OPRM1-OPRD1 inverse agonists: human HTR5A inverse agonism; P47898; 340,000 compounds, 0.083% hits; inhibition, % at 9.3 µM; AID 504634; HTR5A cell line, luminescence; in the data active = inhibition mostly above about 23%, no sharp cut-off; inactive = mostly below about 18%;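 note: 0% = cells with DMSO and 100% = no-cell wells with DMSO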
MOR-DOR ag-1: OPRM1-OPRD1 heterodimerization agonism; P35372+P41143; cells, luminescence; activation, % at 9.3 µM; 340,000 compounds, 0.3% hits; AID 504326;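 note: 0% = vehicle-treated cells and 100% = reference agonist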
HTR5A ag ctr: counter-screen for OPRM1-OPRD1 agonists: human HTR5A agonism. 340,000 compounds, 0.61% hits. HTR5A agonist assay, luminescence, cell-based. AID 504692. P47898. activation, % at 9.3 µM; in the data active = activation mostly above about 9.5%, no sharp cut-off; inactive = mostly below about 7.6%;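 note: 0% = cells with vehicle only and 100% = reference agonist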
OPRM1-OPRD1 inv: inverse agonist of human OPRM1-OPRD1 heterodimerization | inhibition, % at 9.3 µM | AID 504357 | cell-based MOR-DOR heterodimer luminescence, inverse agonism | 340,000 compounds, 0.21% hits; in the data active = inhibition above about 22%, passing the limit was not always enough;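 note: 0% = cells with DMSO and 100% = wells without cells with DMSO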
MOR-DOR ag-2: promotes OPRM1-OPRD1 heterodimerization in HTR5A counter-screen; shares compounds with HTR5A ag ctr; U2OS counter-screen cells, complementation luminescence, 3 h; activation, % at 9.3 µM; 800 compounds, 13% hits; AID 504913
HTR5A ag confirm: HTR5A (human) agonism, confirmation. HTR5A agonist cell assay, luminescence. 800 compounds, 17% hits. shares compounds with HTR5A ag ctr. activation, % at 9.3 µM. AID 504915; in the data active = activation above about 17%;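 note: 0% = cells with vehicle only and 100% = full reference agonist response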
Active calls of the source: *; . = no result given. Rows were chosen to be rich in hits. Some 1.1% of all compounds tested hit in one or more screens of this group. Cut-off read from the data, not from the text of the source, unless noted: active = activation above about 18%; inactive = the rest.

SMILES | HTR5A inv ctr | MOR-DOR ag-1 | HTR5A ag ctr | OPRM1-OPRD1 inv | MOR-DOR ag-2 | HTR5A ag confirm
O=C(CSc1nnc(CNc2ccc(F)cc2)n1Cc1ccco1)N1CCCC1 | 6 | 1 | 0 | -7 | . | .
CSCc1ccc(C(=O)NCC(c2cccs2)N2CCOCC2)cc1 (stereo not given) | -1 | -2 | -1 | 10 | . | .
O=C(NCCN1CCCC1)C1CCC(=O)N(CCCN2CCOCC2)C1 (stereo not given) | 0 | -4 | 2 | 13 | . | .
O=C(Cc1ccccc1)NN1C(=O)C2C3C=CC(C3)C2C1=O (stereo not given) | 11 | -2 | -4 | 13 | . | .
Cc1cccc(OCc2n(CC(=O)OC3CC(C)CCC3C(C)C)c3ccccc3[n+]2C)c1 (stereo not given) | -49 | 9 | 17* | -48 | 2 | 6
COc1ccc2[nH]c3c(c2c1)CCNC3(C)CCc1ccc(Cl)nc1 (stereo not given) | -81 | -1 | 21* | 5 | 2 | 34*
Cc1cc(C)c(OCCCCNCc2ccccc2)c(Cl)c1 | -46 | 6 | 19* | -28 | 12 | 1
COc1ccc(OCC(O)CNC(C)c2ccccc2)cc1 (stereo not given) | -10 | 0 | 3 | 1 | . | .
CCOC(=O)C1(CC2CCCCO2)CCN(Cc2nccn2-c2ccc(OC)cc2)CC1 (stereo not given) | -4 | -4 | 2 | 18 | . | .
COc1ccc(NC(=O)CSc2nc3ccccc3c(=O)[nH]2)cc1S(N)(=O)=O | -50 | -3 | 21* | 13 | 0 | 6
Cc1c(C(=O)Nc2ccncc2)sc2nc(-c3ccc(F)cc3)cn12 | -47 | 5 | 19* | -27 | 7 | 2
O=C(Nc1ccc(Nc2ccccc2)cc1)c1c(F)c(F)c(F)c(F)c1F | -7 | 5 | 16* | -24 | 11 | 4
CCCc1nnc(NC(=O)c2c(O)c3c([nH]c2=O)CCCC3)s1 | -43 | -2 | 16* | 10 | 4 | 1
CCN(CC)CCOC(=O)/C=C/c1ccccc1 | -12 | -3 | 1 | 14 | . | .
COc1ccc(C2C(C(=O)c3ccc(C)o3)=C(O)C(=O)N2Cc2cccnc2)cc1 (stereo not given) | 5 | -2 | 15* | 14 | 182* | 4
O=C(COC(=O)c1n[nH]c(=O)c2ccccc12)NC1CCCCC1 | -10 | -5 | 4 | 19 | . | .
CCC(C)NS(=O)(=O)c1ccc(S(=O)(=O)N(CC(=O)Nc2ccccc2)Cc2ccco2)cc1 (stereo not given) | -9 | 1 | 15* | -4 | -1 | 2
Cc1ccc(C)c(N2CCN(C(=S)Nc3ccc4nc(N5CCOCC5)cc(C)c4c3)CC2)c1 | 16 | 5 | -6 | -32 | . | .
O=C(Oc1c(Cl)cc(Cl)c2cccnc12)c1cccs1 | 11 | 6 | 17* | -29 | 8 | -1
Cc1ccc(NC(=O)C2CCCN2C(=O)OC(C)(C)C)cc1C (stereo not given) | -7 | -2 | 10 | 12 | . | .
O=C1C2ON(c3ccccc3)C(c3ccncc3)C2C(=O)N1c1ccc(N2CCOCC2)cc1 (stereo not given) | -56 | -1 | 20* | 4 | -2 | -5
CCc1cc2ccccc2nc1SCC(=O)Nc1cc(C)on1 | -14 | 3 | 26* | -15 | 3 | 4
Cc1ccc(C)c(S(=O)(=O)NCc2ccncc2)c1 | 0 | -1 | 15* | 3 | 4 | 2
CC(NCCCOc1cccc2ccccc12)c1ccccc1 (stereo not given) | -58 | 14 | 15* | -68 | 43* | 2
CC(C)c1ccc(NC(=O)CSc2nc3ccccc3nc2N2CCCC2)cc1 | -7 | -1 | 1 | 6 | . | .
SMILES | HTR5A inv ctr | MOR-DOR ag-1 | HTR5A ag ctr | OPRM1-OPRD1 inv | MOR-DOR ag-2 | HTR5A ag confirm
Cc1nn(C(C)C(=O)c2cccc(Cl)c2)c(C)c1[N+](=O)[O-] (stereo not given) | 14 | -1 | 0 | 7 | . | .
CCN(C[C@H]1N[C@@](CC)(C(=O)OC)[C@H]2C(=O)N(C)C(=O)[C@@H]12)C(=O)COC | 3 | -4 | -1 | 19 | . | .
CN(C)CCCC1(O)c2ccccc2C=Cc2ccccc21 | -10 | -2 | -1 | 11 | . | .
O=S(=O)(c1cccc(F)c1)N1CCN(Cc2cc3c(cc2Br)OCCO3)CC1 | 3 | 3 | -1 | -13 | . | .
C=CCn1c(SCC(=O)Nc2sccc2C(N)=O)nc2sc(C)c(C)c2c1=O | -46 | -1 | 18* | 6 | 0 | -3
CC(C)(C)c1ccccc1OCCCCCn1ccnc1 | -24 | 6 | 2 | -28 | . | .
COc1ccc(-c2nc(CN(CC3CCC(=O)N3)C(C)C)c(C)o2)c(C)c1C (stereo not given) | -16 | -1 | 6 | 8 | . | .
